Laboratory results from paper PMC7819943, “Rice protein-binding microarrays: a tool to detect cis-acting elements near promoter regions in rice”.
The full ranking holds about 35,000 sequences; the median of “fluorescence intensity (a.u.)” is about 10,000, and the highest 2% start at about 52,000. The list comes from a sample in which the highest values are over-represented; it also holds similar and randomly drawn sequences.

These sequences were tested against T1, OsWOX13 (Oryza sativa, UniProt Q5QMM3 1-267) (assay: protein-binding microarray (RPBM); PBS, 2% BSA, 51.3 ng/ul salmon testes DNA, 50 uM zinc acetate, 200 nM TF, 25 C, 1 h; high values mean tight binding). Settings: protein: recombinant; tags: N-terminal polyhistidine and DsRed monomer fusion (pET32a); label: CyDye5-dUTP incorporated in the synthesized complementary strand; 3' TTTTT single-stranded linker to array surface; dsDNA, one strand shown.
T1 sequence: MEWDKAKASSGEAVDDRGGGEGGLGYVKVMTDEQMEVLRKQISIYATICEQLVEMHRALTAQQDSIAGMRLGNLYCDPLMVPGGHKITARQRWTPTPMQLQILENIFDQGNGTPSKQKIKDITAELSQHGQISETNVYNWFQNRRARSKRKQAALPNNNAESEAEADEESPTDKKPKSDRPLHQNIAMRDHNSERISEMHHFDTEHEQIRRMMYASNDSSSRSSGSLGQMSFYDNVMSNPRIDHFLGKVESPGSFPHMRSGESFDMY
Method in brief: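 Binding signal is defined as the fluorescence intensity of each feature in arbitrary units, read on an Axon 4000B scanner. Transcription factors with N-terminal polyhistidine and DsRed fusions came from E. coli BL21-CodonPlus and were purified on Ni–NTA. They were incubated at 200 nM for 1 h at 25 °C on a custom Agilent array that had been made double-stranded with Cy5-dUTP, with 50 µM zinc acetate present, and the array was washed.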
In the case of “GATTTAATTTATTTTGGTAATGATTTGTGGATGATTTTGGCGGAGTCACCTAGTGCAG”, the binding signal is reported as 31600 fluorescence intensity (a.u.).
“AGCTGCATATATTGATTGACAGGTGTACCGATTCCTTATGCGGAGTCACCTAGTGCAG” was tested, and the binding signal was 54400 fluorescence intensity (a.u.).
In the case of “TTGAATTTAAATTTAAACGTATAGTGCCTTCCCTTTTACGCGGAGTCACCTAGTGCAG”, the binding signal is reported as 22900 fluorescence intensity (a.u.).
“AAAATTGATATGTAATTATGACACACTTACGTCGGATATGCGGAGTCACCTAGTGCAG” was tested, and the binding signal was 64500 fluorescence intensity (a.u.).
In the case of “CATGATTTGACAATATGGTGATACAGTAAATATTTGCTAACGGAGTCACCTAGTGCAG”, the binding signal is reported as 40600 fluorescence intensity (a.u.).
With “CGAAATTAATTAGCGAAATTAATTAACGCTTTACACAAGGCGGAGTCACCTAGTGCAG” the binding signal was 64900 fluorescence intensity (a.u.).
With “CTTTGACAGATTGGTGGGAGATAAGAGAAATGAGGAGGTGCGGAGTCACCTAGTGCAG” the binding signal was 51900 fluorescence intensity (a.u.).
With “ACTAGTATTAAATTGACTATAAATGATTTGGAGTTAGTAGCGGAGTCACCTAGTGCAG” the binding signal was 26300 fluorescence intensity (a.u.).
“CCAAATGGGACAAAAGATTGAAAAGAAAACTGACAGCCGCCGGAGTCACCTAGTGCAG” was tested, and the binding signal was 13900 fluorescence intensity (a.u.).
In the case of “ATCCTTTTCTCCTTTTCTCGCAAAATCTCCAAAACCGCTTCGGAGTCACCTAGTGCAG”, the binding signal is reported as 65500 fluorescence intensity (a.u.).
With “CTACCTTTAATTAGCTTTGCCATAAACGACGTGGGAGTATCGGAGTCACCTAGTGCAG” the binding signal was 10300 fluorescence intensity (a.u.).
With “AACGTATTTGGCCCAATTAAGTATATACATATGTAATGCGCGGAGTCACCTAGTGCAG” the binding signal was 3420 fluorescence intensity (a.u.).
“ATAACGAACGGATGAGATTGATCGCTACAATACTCTAGAGCGGAGTCACCTAGTGCAG” was tested, and the binding signal was 4050 fluorescence intensity (a.u.).
In the case of “ATTTGATCTGATTTGATTAATTTTGCATGCACGCGAATGGCGGAGTCACCTAGTGCAG”, the binding signal is reported as 61700 fluorescence intensity (a.u.).
“GATGCCATCTAATTTTAAATGATGATGTGGAGAAGAGAGTCGGAGTCACCTAGTGCAG” was tested, and the binding signal was 7100 fluorescence intensity (a.u.).
For “AGTTAATAACAAGAAATTATTCATTTAAATTTAGGGCAAACGGAGTCACCTAGTGCAG”, the binding signal was 9460 fluorescence intensity (a.u.).
In the case of “TCACATTCTTGCATGATTGAACACTCCCTTTCATCCCTCACGGAGTCACCTAGTGCAG”, the binding signal is reported as 18900 fluorescence intensity (a.u.).
With “TTAATTAGGTTTAATAGATTCATCTCGCAGTTTACAGGCACGGAGTCACCTAGTGCAG” the binding signal was 18500 fluorescence intensity (a.u.).
In the case of “AATGTCTGCAATTAATCAATCTGTTAATCTGTTATTAGTACGGAGTCACCTAGTGCAG”, the binding signal is reported as 21900 fluorescence intensity (a.u.).
For “TTAATTAATTTCTCTAATGATTCTCAATCTTGTGTTCTTCCGGAGTCACCTAGTGCAG”, the binding signal was 28300 fluorescence intensity (a.u.).
For “TGGTAATTTTATGATTAAATTGACACTAACAAACTTATAGCGGAGTCACCTAGTGCAG”, the binding signal was 57200 fluorescence intensity (a.u.).
In the case of “GATATGATATTGACACATGATATGTAATTATATATAGAGCCGGAGTCACCTAGTGCAG”, the binding signal is reported as 11400 fluorescence intensity (a.u.).
For “TTATATTTAGATTGAAGCCAAAATAACCTAAGTTCACTATCGGAGTCACCTAGTGCAG”, the binding signal was 8620 fluorescence intensity (a.u.).
In the case of “ATGTGGCCGATAATTGCTTTGCATGCTGATGGATGTGGCTCGGAGTCACCTAGTGCAG”, the binding signal is reported as 4180 fluorescence intensity (a.u.).
With “GATGATGGATTGGAAAGGCAAGTAAGCTGGAGTAGGTGGTCGGAGTCACCTAGTGCAG” the binding signal was 38000 fluorescence intensity (a.u.).
“ATGAGATAAATTGATTGTTAACCATGTATGTCTCTAAGGTCGGAGTCACCTAGTGCAG” was tested, and the binding signal was 56400 fluorescence intensity (a.u.).
“TGTTTGATTATGTTCAATCATTGCAAATCATGTCATCTGTCGGAGTCACCTAGTGCAG” was tested, and the binding signal was 45900 fluorescence intensity (a.u.).
“GAAAATTAGTAGAGAACTAATTAGGGATAAAGTCATTATTCGGAGTCACCTAGTGCAG” was tested, and the binding signal was 13000 fluorescence intensity (a.u.).
In the case of “ACTAATCTGATTGTGTCACTTGTGCGATTGATGGAGTTCACGGAGTCACCTAGTGCAG”, the binding signal is reported as 23900 fluorescence intensity (a.u.).
In the case of “TTAATTACTATCATTAGTGTTAAGTATATATTAACTAATGCGGAGTCACCTAGTGCAG”, the binding signal is reported as 25900 fluorescence intensity (a.u.).
With “TACAACAAATCAATAATACTCAATTTCCATGTAGTTTGATCGGAGTCACCTAGTGCAG” the binding signal was 7890 fluorescence intensity (a.u.).
In the case of “GCTAATACTTAATTAATCACGCGCTAATAGACCGCTCCGTCGGAGTCACCTAGTGCAG”, the binding signal is reported as 24500 fluorescence intensity (a.u.).
In the case of “GAATCTATTAAGCCTAATTAATCCGTTATTATAGCAAATACGGAGTCACCTAGTGCAG”, the binding signal is reported as 6470 fluorescence intensity (a.u.).
In the case of “TATCAAATTTATCCATTTGTTAATGTTGTAATAATTAAAACGGAGTCACCTAGTGCAG”, the binding signal is reported as 6890 fluorescence intensity (a.u.).
For “TCCACAGATTGAGGAATCCGAGCAACAAATATCCTAGTAGCGGAGTCACCTAGTGCAG”, the binding signal was 11900 fluorescence intensity (a.u.).
In the case of “ATCTGTGTAGTCAATTATATTCTCCCTGGGGCCAAACGAACGGAGTCACCTAGTGCAG”, the binding signal is reported as 4100 fluorescence intensity (a.u.).
For “AGCAGCATAAATGCAATTAAATTTGTAGCAATCGAACATGCGGAGTCACCTAGTGCAG”, the binding signal was 4680 fluorescence intensity (a.u.).
“CCGCACCTAAATTGATTGATTATTAATTTAACTGCCGCTCCGGAGTCACCTAGTGCAG” was tested, and the binding signal was 65500 fluorescence intensity (a.u.).
With “TTGATTGTGTGCAACTGACTTTGTCCCCGTTCTATAATATCGGAGTCACCTAGTGCAG” the binding signal was 8250 fluorescence intensity (a.u.).
“ACTTAATTGGATAGATAAATTTAAGTTATATTTAATATGGCGGAGTCACCTAGTGCAG” was tested, and the binding signal was 64900 fluorescence intensity (a.u.).
“TTCCAACCAATCATAACCCAATAAGAGCAAAATGGAAAACCGGAGTCACCTAGTGCAG” was tested, and the binding signal was 4060 fluorescence intensity (a.u.).
For “ATTTTGACTGATGTGACGTTTGCGTGGCTGGTTTGATTAGCGGAGTCACCTAGTGCAG”, the binding signal was 28900 fluorescence intensity (a.u.).
